# Source: PubChem BioAssay (NCI)
# Compounds without any hit were thinned out: in the full panel of roughly 83,000, 20% have a hit.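 A percent growth of 40 corresponds to 60% growth inhibition; 0 means no net growth; -100 means all cells died. Active threshold: below 10.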 The source made the active and inactive calls.
# Test system: MOLT-4 leukemia
# Test: NCI-60 one-dose screen, 48 h (100 = growth as untreated, 0 = no growth, -100 = all killed)
# Details: 10 µM
# Procedure: Growth inhibition of the MOLT-4 human tumor cell line is measured as a screen for anti-cancer activity. Cells are grown in 96 well plates and exposed to the test compound for 48 hours. Compounds are tested at a single concentration, which is 10^-5 M for most compounds. The reported endpoint is percent growth (GI% or GIPRCNT), where numbers from 0 - 100% represent growth inhibition, and numbers from -100% - 0 represent cell death. For example, a value of 40 represents 60% growth inhibition. A value of 0 means no net growth occurred over the course of the experiment. A value of -40 indicates 40% of cells at the beginning of the experiment died by the end of the experiment. A value of -100 means all cells are dead at the end of the experiment.
# NCI-60 Human Tumor Cell Lines Screen was performed using the standard one-dose NCI protocol, which is described in more detail at https://dtp.cancer.gov/discovery_development/nci-60/default.htm.
# Compounds with GIPRCNT values below 10 were considered active. Activity score was based on GIPRCNT using the following formula: […]
# Score is 0 for GIPRCNT values of 100 or above, 50 for GIPRCNT values of 0, and 100 for GIPRCNT values of -100.
row,Compound,growth
1,COc1ccc(CN2[C@@H](C(=O)NCc3ccc(C(=O)NO)cc3)Cc3c([nH]c4ccccc34)[C@@H]2C)cc1,11.3% (inactive)
2,O=C(Nc1ccc(F)c(Cl)c1)c1cc(-c2ccc(F)cc2F)ccc1O,-21.1% (active)
3,O=c1cc(-c2ccccc2)oc2cc(OCCCNCc3ccccc3)cc(O)c12,-13% (active)
4,O=c1oc2ccc(-c3ccc(F)cc3F)cc2c(=O)n1-c1ccc(F)c(Cl)c1,-30.7% (active)
5,O=C(CSc1ccc(-c2ccc(Cl)cc2)nn1)Nc1ccc(Cl)c(C(F)(F)F)c1,11% (inactive)
6,Brc1ccc(/C=C/c2n(Cc3ccc4ccccc4c3)c3ccccc3[n+]2Cc2ccc3ccccc3c2)cc1,-7.46% (active)
7,CCCCSc1nc(Nc2ccc(/C(C)=N/NC(N)=S)cc2)c(C#N)c(-c2ccccc2)n1,47.3% (inactive)
8,COC[C@@H](CC(C)C)N=C1N/C(=C\c2ccc3ncsc3c2)C(=O)N1C,9.06% (active)
9,COc1ccc2[nH]c(=O)c(CSc3cccc(N)c3)cc2c1,41.2% (inactive)
10,N#Cc1c(-c2ccc(F)cc2)nc(SCc2ccc(F)cc2)nc1N1CCOCC1,91.6% (inactive)
11,CN1C/C(=C\c2ccc(O)cc2O)c2[o+]c3cc(O)ccc3cc2C1,37.8% (inactive)
12,C/C(=N\N=C\c1ccc(N(C)C)cc1)c1ccc2c(c1)Nc1ccccc1S2,34.3% (inactive)
13,Cc1ccc2nc(-c3ccc(-c4nnc(SCC(=O)Nc5ccc(Br)cc5)o4)cc3)[nH]c2c1,15.9% (inactive)
14,CC(=O)Nc1ccc(-n2cnc3cc(-c4ccc(NS(C)(=O)=O)cc4)ccc32)cc1,24.5% (inactive)
15,COC(=O)CC1CC1C1Cc2c(nc(N(C)S(C)(=O)=O)nc2C(C)C)-c2ccc(F)cc21 (stereo not given),38.6% (inactive)
16,Cc1cccc2cc(-c3cc(-c4ccccc4)nc(=O)[nH]3)c(Cl)nc12,61.3% (inactive)
17,COc1ccc2nc(Cl)c(-c3cc(-c4ccccc4)nc(N)n3)cc2c1,-18.1% (active)
18,COc1ccc(-c2c(N)c(=O)n(C)c3ccccc23)cc1,37.3% (inactive)
19,O=C(Nc1cccc([N+](=O)[O-])c1)Nc1cccc([N+](=O)[O-])c1,76.4% (inactive)
20,Cc1cc(C)cc(Oc2cccc(-c3c(C)nnn3C3CCN(CCN(C)C)CC3)n2)c1,30.8% (inactive)

row,Compound,growth
1,Cc1ccc(C(=O)N/C(=C2/OCCN2C)[P+](c2ccccc2)(c2ccccc2)c2ccccc2)cc1,84.4% (inactive)
2,CC(=O)NNc1ccc2nnc(-c3ccc(Br)cc3)n2n1,92.3% (inactive)
3,COc1cc(/C=C/C(=O)c2ccc(F)cc2)ccc1Oc1nc(Nc2ccc(F)cc2)nc(N(C)C)n1,1.46% (active)
4,CC[C@]12C=CCN3CC[C@@]4(c5cc(C#CCNc6ccc(C)c(Nc7nccc(-c8cccnc8)n7)c6)c(OC)cc5N(C)[C@H]4[C@@](O)(C(=O)OC)[C@@H]1OC(C)=O)C32 (stereo not given in full),37.9% (inactive)
5,COc1ccc(/C(C)=N/N=C2C(=O)N(C)c3ccc(Br)cc32)cc1S(N)(=O)=O,84.6% (inactive)
6,COc1ccc2[nH]cc(/C=N/Nc3ccc(Br)cn3)c2c1,24.6% (inactive)
7,COc1ccc(-c2cc(C(=O)N=Nc3c(O)[nH]c4ccc(Br)cc34)c3ccccc3n2)cc1,4.15% (active)
8,CC1CC(c2ccc(N(C)C)cc2)=NN1c1nc(O)c(C2=c3cc(Br)ccc3=NC2=O)s1 (stereo not given),70.5% (inactive)
9,CC(C)(C)c1ccc(NCc2cn(-c3ccc(C(=O)O)cc3)nc2-c2ccc(C#N)cc2)cc1,8.13% (active)
10,O=C(c1ccc(Cl)cc1)C1[C@H](c2ccc(Br)cc2)[C@@H](c2ccccc2)NC12C(=O)Nc1ccccc12 (stereo not given in full),-22.7% (active)
11,O=C(O)CCCCCCCCCCN1C(=O)/C(=C/c2cnc(-c3ccccc3)s2)SC1=S,39.1% (inactive)
12,CN(C)c1ccc(/C=C/c2nc3ccccc3c(=O)n2CC(=O)Nc2ccccc2)cc1,79.5% (inactive)
13,O=C(Nc1cccc(C(F)(F)F)c1)c1cncc(C#Cc2cnc3cccnn23)c1,24.3% (inactive)
14,COc1ccc(C2NC(=S)NC(C)=C2C(=O)OC(C)C)cc1OC (stereo not given),102% (inactive)
15,Cc1cc(C)nc(NS(=O)(=O)c2ccc(N/C(N)=N/c3nccc(-c4cccs4)n3)cc2)n1,96.8% (inactive)
16,Oc1ccc(/C=C2\CCCc3cc4ccc(O)cc4[o+]c32)c(O)c1,28.5% (inactive)
17,O=C(CNc1nc(-c2ccccc2)cs1)Nc1ccc(Br)cc1,-12.4% (active)
18,CCOc1ccc(/C=N/NC(=O)Cn2nc(Cc3ccc([N+](=O)[O-])cc3)c3onc(C)c3c2=O)cc1,75.7% (inactive)
19,CN(C)CCNC(=O)OCCCCOc1cc(O)c2c(=O)cc(-c3ccccc3)oc2c1,-42.1% (active)
20,O=C(NO)c1ccc(-c2nc3ccc4[nH]ncc4c3c3c2CCCC3)cc1,3.76% (active)
